For one sequence, binding signal results are on record in paper PMC7862700, “An all-to-all approach to the identification of sequence-specific readers for epigenetic DNA modifications on cytosine”.

Holding throughout (assay): DAPPL (digital affinity profiling via proximity ligation, sequencing); 10 mM Tris-HCl pH 7.5, 50 mM NaCl, 1 mM DTT, 4% glycerol, room temperature, 30 min; GST-TFs on glutathione beads, 16-mer random dsDNA library, 0.1% formaldehyde crosslink after washing; high values mean tight binding
The target in experiment [1] is T1, FLI1 (Homo sapiens, UniProt Q01543 1-452).
T1 sequence: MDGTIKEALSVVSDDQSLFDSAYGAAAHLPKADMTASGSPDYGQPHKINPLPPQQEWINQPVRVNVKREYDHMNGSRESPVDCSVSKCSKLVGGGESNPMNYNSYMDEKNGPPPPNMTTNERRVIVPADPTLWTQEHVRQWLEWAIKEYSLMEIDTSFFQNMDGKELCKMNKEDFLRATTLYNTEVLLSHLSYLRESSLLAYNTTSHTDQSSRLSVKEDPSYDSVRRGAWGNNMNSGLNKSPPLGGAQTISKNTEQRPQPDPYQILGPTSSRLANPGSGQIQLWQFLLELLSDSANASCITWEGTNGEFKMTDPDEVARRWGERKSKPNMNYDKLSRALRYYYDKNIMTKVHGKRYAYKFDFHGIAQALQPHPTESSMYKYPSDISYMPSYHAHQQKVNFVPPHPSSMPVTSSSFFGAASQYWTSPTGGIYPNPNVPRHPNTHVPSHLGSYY
To be noted: protein: recombinant; tags: N-terminal GST; dsDNA, one strand shown. The gist of the method:
(§1)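 Beads coated with glutathione captured GST-fused human transcription factors that had been expressed in yeast, and the factors were then given DNA barcodes and pooled with a tag-only sample. The pools were incubated with 200 nmole of a random double-stranded 16-mer DNA library in Tris/NaCl/DTT/glycerol buffer for 30 min at room temperature, washed, crosslinked with 0.1% formaldehyde and proximity-ligated with BsaI/T4 ligase at 37 °C for 1 h. PCR amplification and Illumina NextSeq500 sequencing came last. Binding signal is each hexamer's read frequency for a factor divided by its frequency for the tag-only sample.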

For experiment [2], the target named is T2, ELK1 (Homo sapiens, UniProt P19419 1-428).
T2 sequence: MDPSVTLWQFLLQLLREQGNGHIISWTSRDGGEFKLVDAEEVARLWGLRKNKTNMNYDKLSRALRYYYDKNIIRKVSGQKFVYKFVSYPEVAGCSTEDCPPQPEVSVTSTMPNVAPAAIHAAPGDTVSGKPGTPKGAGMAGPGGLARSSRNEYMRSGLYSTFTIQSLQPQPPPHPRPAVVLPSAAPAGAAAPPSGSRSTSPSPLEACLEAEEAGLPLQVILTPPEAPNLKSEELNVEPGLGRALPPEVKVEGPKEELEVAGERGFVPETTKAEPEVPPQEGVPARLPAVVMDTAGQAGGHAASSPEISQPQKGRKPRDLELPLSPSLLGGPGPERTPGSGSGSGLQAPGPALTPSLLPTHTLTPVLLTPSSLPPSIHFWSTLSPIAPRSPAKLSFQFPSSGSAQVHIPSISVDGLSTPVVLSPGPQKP
Conditions: protein: recombinant; tags: N-terminal GST; dsDNA, one strand shown. The gist of the method:
as §1

The target of experiment [3] is T3, GABPA (Homo sapiens, UniProt Q06546 1-454).
T3 sequence: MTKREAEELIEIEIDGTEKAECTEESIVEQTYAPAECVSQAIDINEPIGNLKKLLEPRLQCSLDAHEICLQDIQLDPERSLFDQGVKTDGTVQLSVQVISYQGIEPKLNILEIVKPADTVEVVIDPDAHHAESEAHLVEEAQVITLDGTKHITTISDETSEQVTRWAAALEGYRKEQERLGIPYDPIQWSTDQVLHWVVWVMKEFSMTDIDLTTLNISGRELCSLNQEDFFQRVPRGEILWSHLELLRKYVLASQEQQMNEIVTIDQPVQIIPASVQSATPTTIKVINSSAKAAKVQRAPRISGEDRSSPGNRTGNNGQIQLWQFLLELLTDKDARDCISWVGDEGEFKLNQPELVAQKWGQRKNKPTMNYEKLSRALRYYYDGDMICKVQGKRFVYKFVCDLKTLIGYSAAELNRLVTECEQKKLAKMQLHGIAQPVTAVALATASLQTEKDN
To be noted: protein: recombinant; tags: N-terminal GST; dsDNA, one strand shown. A digest of the protocol: as §1

For experiment [4], the target named is T4, ERG (Homo sapiens, UniProt P11308 1-479).
T4 sequence: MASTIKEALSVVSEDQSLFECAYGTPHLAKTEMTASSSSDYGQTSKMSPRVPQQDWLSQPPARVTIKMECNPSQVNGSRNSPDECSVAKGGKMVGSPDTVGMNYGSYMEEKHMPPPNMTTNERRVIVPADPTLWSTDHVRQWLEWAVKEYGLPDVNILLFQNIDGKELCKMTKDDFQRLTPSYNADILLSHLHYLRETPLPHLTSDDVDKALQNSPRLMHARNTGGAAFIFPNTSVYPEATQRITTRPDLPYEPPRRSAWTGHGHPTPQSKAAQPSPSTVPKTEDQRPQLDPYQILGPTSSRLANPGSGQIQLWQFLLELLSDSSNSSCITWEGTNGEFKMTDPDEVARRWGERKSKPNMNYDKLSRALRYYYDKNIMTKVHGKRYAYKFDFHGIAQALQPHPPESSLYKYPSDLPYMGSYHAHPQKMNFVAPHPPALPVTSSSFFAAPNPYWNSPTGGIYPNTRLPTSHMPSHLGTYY
Conditions: protein: recombinant; tags: N-terminal GST; dsDNA, one strand shown. The gist of the method: as §1

In experiment [5] the target is ELF1 (Homo sapiens, UniProt P32519 1-619). To be noted: protein: recombinant; tags: N-terminal GST; dsDNA, one strand shown. The gist of the method:
as §1

For experiment [6], the target named is T5, EHF (Homo sapiens, UniProt Q9NZC4 1-300).
T5 sequence: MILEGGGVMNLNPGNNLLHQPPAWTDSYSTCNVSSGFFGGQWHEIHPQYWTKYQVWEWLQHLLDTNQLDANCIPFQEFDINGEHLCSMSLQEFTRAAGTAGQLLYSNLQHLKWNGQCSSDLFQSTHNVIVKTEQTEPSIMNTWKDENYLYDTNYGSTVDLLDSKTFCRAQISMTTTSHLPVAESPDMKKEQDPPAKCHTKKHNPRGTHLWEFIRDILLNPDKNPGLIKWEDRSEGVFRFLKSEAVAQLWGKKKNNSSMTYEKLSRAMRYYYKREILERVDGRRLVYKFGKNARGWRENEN
Conditions: protein: recombinant; tags: N-terminal GST; dsDNA, one strand shown. A digest of the protocol:
as §1

For experiment [7], the target named is SPI1 (Homo sapiens, UniProt P17947 1-270). Conditions: protein: recombinant; tags: N-terminal GST; dsDNA, one strand shown. The gist of the method: as §1
For experiment [8], the target named is SPIB (Homo sapiens, UniProt Q01892 1-262). Conditions: protein: recombinant; tags: N-terminal GST; dsDNA, one strand shown. A digest of the protocol:
as §1

The target of experiment [9] is T6, ELK3 (Homo sapiens, UniProt P41970 1-407).
T6 sequence: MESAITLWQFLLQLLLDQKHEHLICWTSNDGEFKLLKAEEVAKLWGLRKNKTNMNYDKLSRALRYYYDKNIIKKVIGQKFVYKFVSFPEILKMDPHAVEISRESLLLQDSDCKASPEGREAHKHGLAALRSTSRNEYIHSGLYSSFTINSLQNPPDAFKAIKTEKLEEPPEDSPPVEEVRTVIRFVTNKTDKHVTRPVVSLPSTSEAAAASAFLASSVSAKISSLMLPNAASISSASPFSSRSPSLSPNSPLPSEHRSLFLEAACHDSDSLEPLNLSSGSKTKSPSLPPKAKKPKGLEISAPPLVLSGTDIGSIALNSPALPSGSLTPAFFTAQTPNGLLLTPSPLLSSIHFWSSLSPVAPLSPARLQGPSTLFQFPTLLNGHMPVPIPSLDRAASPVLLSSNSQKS
Conditions: protein: recombinant; tags: N-terminal GST; dsDNA, one strand shown. A digest of the protocol:
as §1

The target of experiment [10] is T7, FEV (Homo sapiens, UniProt Q99581 1-238).
T7 sequence: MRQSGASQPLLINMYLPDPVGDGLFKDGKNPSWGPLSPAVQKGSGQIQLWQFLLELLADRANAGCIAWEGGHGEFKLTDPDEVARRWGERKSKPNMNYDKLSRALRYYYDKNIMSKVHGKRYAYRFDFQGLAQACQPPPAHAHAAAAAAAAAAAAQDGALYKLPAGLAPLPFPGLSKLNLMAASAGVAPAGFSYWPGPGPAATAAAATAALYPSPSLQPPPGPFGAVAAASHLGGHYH
To be noted: protein: recombinant; tags: N-terminal GST; dsDNA, one strand shown. A digest of the protocol:
as §1

The target in experiment [11] is ETV5 (Homo sapiens, UniProt P41161 1-510). Conditions: protein: recombinant; tags: N-terminal GST; dsDNA, one strand shown. The gist of the method: as §1
Sequence of ETV5 (P41161 whole entry): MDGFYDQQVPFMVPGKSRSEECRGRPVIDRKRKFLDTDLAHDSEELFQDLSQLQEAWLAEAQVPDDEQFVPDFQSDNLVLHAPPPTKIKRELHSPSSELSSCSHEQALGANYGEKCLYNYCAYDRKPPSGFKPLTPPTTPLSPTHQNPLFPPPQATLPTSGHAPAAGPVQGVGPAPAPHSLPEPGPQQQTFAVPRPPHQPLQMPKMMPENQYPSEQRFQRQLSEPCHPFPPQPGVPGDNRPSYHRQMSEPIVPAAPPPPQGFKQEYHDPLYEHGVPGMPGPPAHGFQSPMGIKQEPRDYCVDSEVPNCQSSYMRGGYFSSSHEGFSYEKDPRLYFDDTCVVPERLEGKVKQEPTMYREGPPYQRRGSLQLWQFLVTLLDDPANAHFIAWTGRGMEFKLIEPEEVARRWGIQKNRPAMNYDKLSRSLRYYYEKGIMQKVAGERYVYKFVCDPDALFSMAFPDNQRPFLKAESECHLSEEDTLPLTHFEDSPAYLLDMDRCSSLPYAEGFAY
For experiment [12], the target named is HSF1 (Homo sapiens, UniProt Q00613 1-529). Conditions: protein: recombinant; tags: N-terminal GST; chain copies: 3; dsDNA, one strand shown. A digest of the protocol: as §1
Sequence of HSF1 (Q00613 whole entry): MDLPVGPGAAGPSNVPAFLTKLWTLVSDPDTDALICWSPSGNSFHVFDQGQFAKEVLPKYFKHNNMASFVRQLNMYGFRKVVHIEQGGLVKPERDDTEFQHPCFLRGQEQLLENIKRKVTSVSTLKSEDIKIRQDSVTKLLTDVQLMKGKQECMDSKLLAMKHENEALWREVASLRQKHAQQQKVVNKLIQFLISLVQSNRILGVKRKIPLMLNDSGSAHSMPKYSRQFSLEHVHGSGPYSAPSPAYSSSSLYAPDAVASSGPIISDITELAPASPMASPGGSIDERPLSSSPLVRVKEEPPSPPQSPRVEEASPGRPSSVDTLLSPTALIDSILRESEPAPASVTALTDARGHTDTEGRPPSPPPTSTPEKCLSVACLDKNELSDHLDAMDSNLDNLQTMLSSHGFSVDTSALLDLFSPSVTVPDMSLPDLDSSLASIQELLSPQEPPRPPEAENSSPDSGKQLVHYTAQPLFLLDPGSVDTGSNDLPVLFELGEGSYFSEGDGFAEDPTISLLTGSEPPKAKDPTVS
The target in experiment [13] is T8, SPIC (Homo sapiens, UniProt Q8N5J4 1-248).
T8 sequence: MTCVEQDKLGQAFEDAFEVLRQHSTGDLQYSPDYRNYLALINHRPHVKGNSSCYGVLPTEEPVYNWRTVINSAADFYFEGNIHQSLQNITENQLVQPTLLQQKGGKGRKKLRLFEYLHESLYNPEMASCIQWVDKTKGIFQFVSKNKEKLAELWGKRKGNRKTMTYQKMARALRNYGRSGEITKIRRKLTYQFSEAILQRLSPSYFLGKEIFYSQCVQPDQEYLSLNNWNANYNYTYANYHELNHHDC
Conditions: protein: recombinant; tags: N-terminal GST; dsDNA, one strand shown. A digest of the protocol:
as §1

In experiment [14] the target is ELF4 (Homo sapiens, UniProt Q99607 1-663). Conditions: protein: recombinant; tags: N-terminal GST; dsDNA, one strand shown. A digest of the protocol: as §1
Sequence of ELF4 (Q99607 whole entry): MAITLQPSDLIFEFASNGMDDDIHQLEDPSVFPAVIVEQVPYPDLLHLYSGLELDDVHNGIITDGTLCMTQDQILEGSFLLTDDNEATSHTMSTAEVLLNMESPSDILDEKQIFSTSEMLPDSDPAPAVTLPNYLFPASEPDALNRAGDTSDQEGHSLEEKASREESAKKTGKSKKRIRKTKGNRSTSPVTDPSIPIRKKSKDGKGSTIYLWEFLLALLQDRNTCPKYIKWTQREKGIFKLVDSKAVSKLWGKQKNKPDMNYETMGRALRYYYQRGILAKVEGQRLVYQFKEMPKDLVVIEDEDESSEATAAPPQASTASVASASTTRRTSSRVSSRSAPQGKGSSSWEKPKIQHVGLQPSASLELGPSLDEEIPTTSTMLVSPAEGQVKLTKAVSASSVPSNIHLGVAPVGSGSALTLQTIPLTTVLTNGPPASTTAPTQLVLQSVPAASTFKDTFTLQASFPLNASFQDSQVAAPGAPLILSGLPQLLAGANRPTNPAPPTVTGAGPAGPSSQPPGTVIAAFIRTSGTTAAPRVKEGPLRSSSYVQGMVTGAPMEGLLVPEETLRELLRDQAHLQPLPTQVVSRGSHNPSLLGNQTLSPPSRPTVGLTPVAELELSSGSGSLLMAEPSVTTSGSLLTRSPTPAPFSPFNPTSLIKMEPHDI
Experiment [15] deals with T9, ETV2 (Homo sapiens, UniProt O00321 1-342).
T9 sequence: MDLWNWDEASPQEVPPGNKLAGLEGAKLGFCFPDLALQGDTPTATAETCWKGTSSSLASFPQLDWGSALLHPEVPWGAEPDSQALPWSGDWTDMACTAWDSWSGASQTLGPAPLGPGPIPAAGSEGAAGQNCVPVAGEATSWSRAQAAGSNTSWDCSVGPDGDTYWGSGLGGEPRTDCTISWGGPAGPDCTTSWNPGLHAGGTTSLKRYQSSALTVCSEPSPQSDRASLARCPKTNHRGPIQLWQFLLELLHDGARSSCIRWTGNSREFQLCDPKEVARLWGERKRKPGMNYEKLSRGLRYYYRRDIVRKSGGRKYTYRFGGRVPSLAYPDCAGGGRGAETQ
To be noted: protein: recombinant; tags: N-terminal GST; dsDNA, one strand shown. The gist of the method: as §1

Experiment [16] has as its target CRX (Homo sapiens, UniProt O43186 1-299). To be noted: protein: recombinant; tags: N-terminal GST; dsDNA, one strand shown. A digest of the protocol: as §1
Experiment [17] addresses ETV1 (Homo sapiens, UniProt P50549 1-477). To be noted: protein: recombinant; tags: N-terminal GST; dsDNA, one strand shown. The gist of the method: as §1

Sequence of CRX (O43186 whole entry): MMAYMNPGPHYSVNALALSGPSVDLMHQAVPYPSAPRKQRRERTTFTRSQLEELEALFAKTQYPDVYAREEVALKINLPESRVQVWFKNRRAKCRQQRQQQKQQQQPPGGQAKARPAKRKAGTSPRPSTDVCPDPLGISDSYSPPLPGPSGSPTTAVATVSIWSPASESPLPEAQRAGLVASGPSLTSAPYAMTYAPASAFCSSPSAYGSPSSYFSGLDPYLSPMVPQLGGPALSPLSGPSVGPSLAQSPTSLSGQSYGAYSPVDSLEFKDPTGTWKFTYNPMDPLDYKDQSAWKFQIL
Sequence of SPIB (Q01892 whole entry): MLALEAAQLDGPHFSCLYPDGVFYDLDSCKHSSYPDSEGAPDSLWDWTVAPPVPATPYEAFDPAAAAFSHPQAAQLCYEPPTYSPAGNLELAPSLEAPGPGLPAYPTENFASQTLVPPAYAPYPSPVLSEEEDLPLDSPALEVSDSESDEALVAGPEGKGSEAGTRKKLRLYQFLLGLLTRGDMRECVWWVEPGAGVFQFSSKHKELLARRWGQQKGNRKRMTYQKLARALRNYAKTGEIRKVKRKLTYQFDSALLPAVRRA
Sequence of ELF1 (P32519 whole entry): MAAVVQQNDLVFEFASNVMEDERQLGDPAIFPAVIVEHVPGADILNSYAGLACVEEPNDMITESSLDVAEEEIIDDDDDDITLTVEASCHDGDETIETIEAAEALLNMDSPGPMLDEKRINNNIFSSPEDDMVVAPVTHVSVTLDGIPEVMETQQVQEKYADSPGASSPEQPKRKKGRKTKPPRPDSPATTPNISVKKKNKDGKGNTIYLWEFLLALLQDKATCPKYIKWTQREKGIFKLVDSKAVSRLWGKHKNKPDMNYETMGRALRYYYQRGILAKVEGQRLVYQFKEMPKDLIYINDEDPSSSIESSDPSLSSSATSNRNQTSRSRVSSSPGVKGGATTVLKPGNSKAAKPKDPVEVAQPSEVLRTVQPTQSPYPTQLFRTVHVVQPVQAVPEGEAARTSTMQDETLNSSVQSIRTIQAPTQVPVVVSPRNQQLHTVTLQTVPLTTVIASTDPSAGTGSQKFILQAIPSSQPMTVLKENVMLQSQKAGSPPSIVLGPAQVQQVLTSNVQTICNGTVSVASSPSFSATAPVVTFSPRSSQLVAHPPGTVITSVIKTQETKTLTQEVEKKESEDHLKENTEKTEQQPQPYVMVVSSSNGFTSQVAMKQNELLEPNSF
Sequence of ETV1 (P50549 whole entry): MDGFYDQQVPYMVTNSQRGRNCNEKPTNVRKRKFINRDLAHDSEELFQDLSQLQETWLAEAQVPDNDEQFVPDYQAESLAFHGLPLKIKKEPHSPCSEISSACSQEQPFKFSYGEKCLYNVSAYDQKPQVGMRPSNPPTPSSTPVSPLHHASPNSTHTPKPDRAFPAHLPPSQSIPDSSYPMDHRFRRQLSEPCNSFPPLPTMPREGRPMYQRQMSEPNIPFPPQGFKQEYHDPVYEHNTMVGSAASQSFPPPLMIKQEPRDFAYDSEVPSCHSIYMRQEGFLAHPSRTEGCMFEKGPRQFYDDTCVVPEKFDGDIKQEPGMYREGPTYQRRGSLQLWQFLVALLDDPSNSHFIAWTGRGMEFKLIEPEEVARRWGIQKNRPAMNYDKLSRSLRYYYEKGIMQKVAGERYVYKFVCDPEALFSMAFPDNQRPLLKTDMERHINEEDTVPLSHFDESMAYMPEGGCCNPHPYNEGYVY

Regarding CTAGGC, the binding signal is 1.17 fold enrichment (6-mer frequency, TF over GST control) in [1]; 1.1 fold enrichment (6-mer frequency, TF over GST control) in [2]; 1.23 fold enrichment (6-mer frequency, TF over GST control) in experiment [3]; 1.13 fold enrichment (6-mer frequency, TF over GST control) in experiment [4]; 1.14 fold enrichment (6-mer frequency, TF over GST control) in [5]; 1.01 fold enrichment (6-mer frequency, TF over GST control) in [6]. Moreover, the binding signal in experiment [7] was 1.07 fold enrichment (6-mer frequency, TF over GST control); in experiment [8], 1.05 fold enrichment (6-mer frequency, TF over GST control); in experiment [9], 1.1 fold enrichment (6-mer frequency, TF over GST control); in [10] it was 1.16 fold enrichment (6-mer frequency, TF over GST control); in experiment [11], 1.06 fold enrichment (6-mer frequency, TF over GST control); in experiment [12], 1.22 fold enrichment (6-mer frequency, TF over GST control). The binding signal in [13] is 1.15 fold enrichment (6-mer frequency, TF over GST control); in experiment [14] it was 1.16 fold enrichment (6-mer frequency, TF over GST control); in experiment [15], 1.21 fold enrichment (6-mer frequency, TF over GST control); in experiment [16], 1.17 fold enrichment (6-mer frequency, TF over GST control); in experiment [17], 1.04 fold enrichment (6-mer frequency, TF over GST control).
